biological target: Torsin-1A (Homo sapiens) (UniProt O14656); experiment: torsin A mutant lysate binding on microarrays – cell lysate, small-molecule microarray, COS7 lysate, 635/667 nm fluorescence, primary screen (AID 1150); conditions: COS7 hTOR1A mutant lysate, 635 nm fluorescence, higher = more signal;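 note: score pools 667 nm emission and signal to noise measuring lysate protein binding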
Sequence (O14656 whole entry, looked up): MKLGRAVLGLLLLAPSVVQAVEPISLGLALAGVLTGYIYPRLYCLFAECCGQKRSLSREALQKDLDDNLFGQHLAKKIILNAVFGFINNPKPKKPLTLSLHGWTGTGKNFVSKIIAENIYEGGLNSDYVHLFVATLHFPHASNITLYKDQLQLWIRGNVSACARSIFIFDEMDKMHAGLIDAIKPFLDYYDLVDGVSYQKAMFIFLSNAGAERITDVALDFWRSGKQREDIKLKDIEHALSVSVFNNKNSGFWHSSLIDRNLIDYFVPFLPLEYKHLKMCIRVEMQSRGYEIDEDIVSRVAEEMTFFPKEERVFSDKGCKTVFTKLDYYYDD

Compound	composite z-score
COCCOC(=O)N1C(=O)[C@@]2(c3ccccc31)[C@H](c1ccc(O)cc1)N1[C@H](c3ccccc3)[C@H](c3ccccc3)OC(=O)[C@H]1[C@@H]2C(=O)Nc1nc2ccccc2s1	1.23
C=CCOC(=O)[C@H]1[C@@H]2C(=O)O[C@@H](c3ccccc3)[C@@H](c3ccccc3)N2[C@@H](c2ccc(OCCOC(=O)[C@H]3C[C@H]4C(=O)N[C@@H](CCCCN(C)C)C(=O)N4[C@H]3c3ccc(O)cc3)cc2)[C@]12C(=O)Nc1ccc(I)cc12	1.33
NC(=O)[C@@H]1[C@H]2C(=O)O[C@H](c3ccccc3)[C@H](c3ccccc3)N2[C@H](c2ccc(O)cc2)[C@@]12C(=O)Nc1ccccc12	-2.06
CC(C)C[C@@H]1NC(=O)[C@H](C(C)C)NC(=O)[C@@]23C(=O)N[C@@H](Cc4ccccc4)C2[C@H](C)[C@@]2(C)O[C@H]2C3/C=C/CC/C=C/CNC1=O (stereo partly drawn)	0.0386
COC(=O)C(CC#Cc1ccc2c(c1)[C@]1(C(=O)N2)[C@H](c2ccc(OCCO)cc2)N2[C@H](c3ccccc3)[C@H](c3ccccc3)OC(=O)[C@H]2[C@@H]1C(=O)Nc1nc2ccccc2s1)C(=O)OC	0.414
O=C1NC(=O)C2C1C=CC(C(O)c1cc(C(F)(F)F)cc(C(F)(F)F)c1)N2Nc1ccccn1 (stereo not drawn)	0.237
Cc1ccc(S[C@]2(C(=O)NCCCN(C)C)CC(=O)N(Cc3cc(C(F)(F)F)cc(C(F)(F)F)c3)[C@@H]2c2ccc(CO)cc2I)cc1	-0.88
C=C(C(=O)CC[C@@H](OC(=O)c1cccnc1)c1ccccc1OCCO)C(C)C	0.962

Source: PubChem BioAssay
